In assay [1] the test system is thyroid hormone receptor (rat, GH3 cells). As to the kind of experiment: qHTS assay to identify small molecule agonists of the thyroid receptor (TR) signaling pathway (AID 743066). In general terms: Quantitative high-throughput screening tests each substance at several concentrations.
Assay [2] has as its target Estrogen receptor (Homo sapiens) (UniProt P03372). Description: qHTS assay to identify small molecule antagonists of the estrogen receptor alpha (ER-alpha) signaling pathway (AID 743069; active = well fitted curve in the direction sought with a large enough effect in the signal ratio in the repeat runs, not every such curve was filed as active; inconclusive = weak or mixed curves, or effect the other way; inactive = no such curve, though single readings can be large or run the other way; the % refers to the signal ratio; note: potency is the fitted concentration of half-maximal effect). The gist of the method: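 Antagonist mode: compounds in DMSO were co-added with 17beta-estradiol to ER-alpha-bla HEK293 cells (2% charcoal-stripped serum) and left 18 h at 37C. Reporter inhibition was measured as FRET fluorescence after 2 h LiveBLAzer substrate at room temperature.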

A short description of assay [3]: qHTS assay to identify small molecule antagonists of the estrogen receptor alpha (ER-alpha) signaling pathway - cell viability counter screen (AID 743074).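 Note: HEK293 cells carrying ER-alpha-UAS-bla reporter stimulated with 17beta-estradiol; nearly all actives have a fitted effect of over 45% in size.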 Note: potency is the fitted concentration of half-maximal effect.
Assay [4] concerns the target Estrogen receptor (Homo sapiens) (UniProt P03372). As to the kind of experiment: qHTS assay to identify small molecule agonists of the estrogen receptor alpha (ER-alpha) signaling pathway using the BG1 cell line (AID 743079; active = well fitted curve in the direction sought with a large enough effect in the repeat runs; inconclusive = weak or mixed curves; inactive = no such curve, though single readings can be large; an effect the other way counts as inactive or inconclusive; note: nearly all actives have a fitted effect of over 20% in size; note: potency is the fitted concentration of half-maximal effect). To be noted: BG1Luc4E2 cells, ERE-luciferase agonist, 22 h; activation: at 70.3 µM (top of the series).
Assay [5] can be described thus: qHTS assay to identify small molecule antagonists of the estrogen receptor alpha (ER-alpha) signaling pathway using the BG1 cell line (AID 743080).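 Note: BG1 cells stimulated with 17beta-estradiol alongside compound; nearly all actives have a fitted effect of over 25% in size.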 Note: potency is the fitted concentration of half-maximal effect. The procedure, abridged:
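Endogenous full-length ER-alpha in BG1-Luc-4E2 cells drives a stably integrated 4×ERE luciferase gene; compounds were tested against 17beta-estradiol over 21.5 h, with luminescence and multiplexed viability fluorescence recorded.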

The nature of assay [6]: qHTS assay to identify small molecule antagonists of the estrogen receptor alpha (ER-alpha) signaling pathway using the BG1 cell line - cell viability counter screen (AID 743081; active = well fitted curve in the direction sought with a large enough effect in the repeat runs; inconclusive = weak or mixed curves; inactive = no such curve, though single readings can be large; an effect the other way counts as inactive or inconclusive;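 note: compound given together with 17beta-estradiol as the ER stimulus; nearly all actives have a fitted effect of over 45% in size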; note: potency is the fitted concentration of half-maximal effect).
Another assay concerns the target Aromatase (Homo sapiens) (UniProt P11511). Description: qHTS assay to identify aromatase inhibitors (AID 743083; active = well fitted curve in the direction sought with a large enough effect in the repeat runs; inconclusive = weak or mixed curves; inactive = no such curve, though single readings can be large; an effect the other way counts as inactive or inconclusive; note: nearly all actives have a fitted effect of over 55% in size; note: potency is the fitted concentration of half-maximal effect).
The target in assay [7] is Estrogen receptor (Homo sapiens) (UniProt P03372). As to the kind of experiment: qHTS assay to identify small molecule agonists of the estrogen receptor alpha (ER-alpha) signaling pathway (AID 743075).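 Note: HEK293 GripTite cells with ER-alpha and UAS-driven beta-lactamase reporter.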 Note: potency is the fitted concentration of half-maximal effect.

Where “and” joins values, the source holds several entries; their conditions need not be identical. Equal values may be shown once. The source holds several records for some structures; these can differ, active in one and inactive in another. Calls of active or inactive are those of the source. Unless noted, calls come from the whole dose curve.

Chain of Aromatase (Homo sapiens) (P11511 whole entry, looked up): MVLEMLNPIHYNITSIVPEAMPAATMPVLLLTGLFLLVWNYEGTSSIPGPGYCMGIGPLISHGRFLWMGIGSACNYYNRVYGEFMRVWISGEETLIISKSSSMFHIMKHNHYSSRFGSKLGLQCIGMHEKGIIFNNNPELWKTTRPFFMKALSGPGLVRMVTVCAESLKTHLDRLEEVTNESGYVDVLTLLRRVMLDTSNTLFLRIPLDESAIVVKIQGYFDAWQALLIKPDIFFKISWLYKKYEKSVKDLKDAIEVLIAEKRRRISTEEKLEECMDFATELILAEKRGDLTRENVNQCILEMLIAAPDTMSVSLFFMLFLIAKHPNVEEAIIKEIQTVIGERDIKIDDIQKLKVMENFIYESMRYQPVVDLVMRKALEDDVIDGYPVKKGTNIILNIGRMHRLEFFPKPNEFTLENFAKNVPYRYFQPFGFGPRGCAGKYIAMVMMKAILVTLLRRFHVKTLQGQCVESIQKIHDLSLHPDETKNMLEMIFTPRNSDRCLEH
Chain of Estrogen receptor (Homo sapiens) (P03372 whole entry, looked up): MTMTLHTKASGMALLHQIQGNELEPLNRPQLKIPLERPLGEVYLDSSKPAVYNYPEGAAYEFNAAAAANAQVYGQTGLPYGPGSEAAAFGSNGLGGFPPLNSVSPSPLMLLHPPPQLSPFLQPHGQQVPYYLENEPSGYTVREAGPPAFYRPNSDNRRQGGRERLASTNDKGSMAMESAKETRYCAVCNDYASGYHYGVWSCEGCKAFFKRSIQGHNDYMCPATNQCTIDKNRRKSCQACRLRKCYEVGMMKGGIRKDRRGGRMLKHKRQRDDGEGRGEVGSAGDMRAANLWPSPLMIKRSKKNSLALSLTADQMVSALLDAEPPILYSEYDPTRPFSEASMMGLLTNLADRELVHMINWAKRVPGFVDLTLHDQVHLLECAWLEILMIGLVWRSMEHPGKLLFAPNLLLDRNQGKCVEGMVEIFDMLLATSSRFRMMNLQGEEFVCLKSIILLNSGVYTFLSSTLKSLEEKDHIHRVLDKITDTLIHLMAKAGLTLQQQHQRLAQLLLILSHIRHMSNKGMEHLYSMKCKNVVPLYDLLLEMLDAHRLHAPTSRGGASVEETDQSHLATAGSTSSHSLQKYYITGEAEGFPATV

For the molecule `O=[N+]([O-])c1ccc(Cl)c(Cl)c1Cl`, the Potency entry in assay [1], in assay [2], in assay [3], in assay [4], in assay [5] and in assay [6] was “inactive” in each case. The Potency entry with Aromatase (Homo sapiens) is “inactive”.

In the case of `CCN(CC)Cc1nccn1-c1ccc([N+](=O)[O-])cc1C(=O)c1ccccc1Cl`, the Potency entry in assay [1] and in assay [3] was “inactive” in each case.

Take `CC(C)N(C(=O)SC/C(Cl)=C/Cl)C(C)C`: the Potency result in assay [1], in assay [2], in assay [4], in assay [5] and in assay [6] was “inactive” each time.

`CC[C@H](C)[C@H]1O[C@]2(C=C[C@@H]1C)C[C@@H]1C[C@@H](C/C=C(\C)[C@@H](O[C@H]3C[C@H](OC)[C@@H](O[C@H]4C[C@H](OC)[C@@H](NC)[C@H](C)O4)[C@H](C)O3)[C@@H](C)/C=C/C=C3\CO[C@@H]4[C@H](O)C(C)=C[C@@H](C(=O)O1)[C@]34O)O2`: the Potency in assay [2] was 30.9 µM [cytotoxic] (active); in assay [3], 13.8 µM (active); in assay [6] it was 30.6 µM (active); in the assay with Aromatase (Homo sapiens) it was 4.86 µM (active).

Consider `O=[N+]([O-])[O-].[Tl+]`, for which the Potency entry in assay [3] and in assay [6] was “inactive” in each case. In the assay with Aromatase (Homo sapiens), the Potency was 69.1 µM (active).

As to `C#CCO`, the Potency entry in assay [2], in assay [3], in assay [7], in assay [4], in assay [5] and in assay [6] was “inactive” each time. Moreover, the Potency result in the assay with Aromatase (Homo sapiens) is “inactive”.

For `CCN(CC)C(=O)N[C@@H]1C=C2c3cccc4[nH]cc(c34)C[C@@H]2N(C)C1`, the Potency entry in assay [1], in assay [2], in assay [3], in assay [7], in assay [4] and in assay [6] was “inactive” each time.

On to `CC(=O)[O-].CC(=O)[O-].O.O.[Zn+2]`, for which the Potency entry (in assay [1]; in assay [6]; in the assay with Aromatase (Homo sapiens)) was “inactive” each time.

Take `CCC(C)Nc1c([N+](=O)[O-])cc(C(C)(C)C)cc1[N+](=O)[O-]` (stereo unspecified): the Potency entry (in assay [2]; in assay [3]; in assay [7]; in assay [5]; in assay [6]; in the assay with Aromatase (Homo sapiens)) was “inactive” each time. Further, in assay [4], the Potency is 61.1 µM (active).

Regarding `c1ccc2c(c1)cc1ccc3cccc4ccc2c1c34`, the Potency result (in assay [1]; in assay [3]; with Aromatase (Homo sapiens)) was “inactive” in each case.

`COc1ccc(Cc2nccc3cc(OC)c(OC)cc23)cc1OC`: the Potency entry (in assay [1]; in assay [3]; in assay [6]; with Aromatase (Homo sapiens)) was “inactive” each time.

On to `Cc1c([N+](=O)[O-])c(C)c([N+](=O)[O-])c(C(C)(C)C)c1[N+](=O)[O-]`, for which the Potency entry in assay [1], in assay [3], in assay [7], in assay [4], in assay [5] and in assay [6] was “inactive” in each case.

As to `CC(=O)[O-].CC(=O)[O-].CC(=O)[O-].[Cr+3]`, the Potency result in assay [1], in assay [3] and in assay [6] was “inactive” throughout.

In the case of `COc1ccc2[nH]cc(CCN(C(C)C)C(C)C)c2c1`, the Potency result (in assay [1]; in assay [3]; in assay [6]; with Aromatase (Homo sapiens)) was “inactive” each time.

In the case of `Cc1ccc2cc3c(ccc4ccccc43)c3c2c1CC3`, the Potency result in assay [2], in assay [3] and in assay [6] was “inactive” in each case. Also, the Potency was 6.18 µM [activator] (active) in assay [7] and 546 nM (active) in assay [5].

For `Cc1c([N+](=O)[O-])cc2c(c1[N+](=O)[O-])C(C)(C)CC2(C)C`, the Potency result in assay [1], in assay [3] and in assay [6] was “inactive” in each case. The Potency in assay [7] was 21.9 µM [inconclusive] (active); in assay [5], 15400 nM (active); in the assay with Aromatase (Homo sapiens), 27.3 µM (active).

Turning to `Clc1ccc(C(Cl)(Cl)Cl)cc1Cl`, the Potency entry in assay [2], in assay [3], in assay [7], in assay [4], in assay [5] and in assay [6] was “inactive” each time. The Potency entry in the assay with Aromatase (Homo sapiens) was “inactive”.

For `O=S1OCC2C(CO1)C1(Cl)C(Cl)=C(Cl)C2(Cl)C1(Cl)Cl` (stereo unspecified), the Potency entry in assay [2], in assay [3] and in assay [6] was “inactive” in each case. Further, the Potency in assay [7] is 43.7 µM [inconclusive] (active) and inactive; in assay [4] it was 1.94 µM (active); in assay [5], 61.2 µM (active) and 61.1 µM (active); in the assay with Aromatase (Homo sapiens) it was 27.3 µM (active).

Consider `Oc1cc(Cl)cc(Cl)c1`, for which the Potency result in assay [1], in assay [3], in assay [7], in assay [4], in assay [5] and in assay [6] was “inactive” in each case.

Regarding `CCn1cc[n+](C)c1` (tested in a mixture with another compound), the Potency result in assay [1], in assay [3] and in assay [6] was “inactive” throughout.

For `Nc1ccc(N=Nc2ccccc2)cc1`, the Potency entry (in assay [1]; in assay [7]; in the assay with Aromatase (Homo sapiens)) was “inactive” each time. The Potency in assay [4] was 14.1 µM (active); in assay [6] it was 43.3 µM (active).

In the case of `CCO/N=C(\CC)C1=C(O)CC(c2c(C)cc(C)cc2C)CC1=O` (stereo unspecified), the Potency entry (in assay [1]; in assay [3]; in assay [7]; in assay [4]; in assay [5]; in the assay with Aromatase (Homo sapiens)) was “inactive” in each case.

For `COP(=S)(OC)Oc1nc(Cl)c(Cl)cc1Cl`, the Potency result in assay [1], in assay [3], in assay [7], in assay [4], in assay [5] and in assay [6] was “inactive” throughout. For the same molecule, in the assay with Aromatase (Homo sapiens), the Potency result is “inactive”.

For the molecule `CC(C)=CCN1CC[C@@]2(C)c3cc(O)ccc3C[C@@H]1[C@@H]2C`, the Potency entry (in assay [1]; in assay [2]; in assay [7]; in assay [4]; in assay [6]; in the assay with Aromatase (Homo sapiens)) was “inactive” throughout.

Consider `Clc1cc(Cl)c(-c2cc(Cl)c(Cl)cc2Cl)cc1Cl`, for which the Potency entry (in assay [1]; in assay [3]; in assay [6]; in the assay with Aromatase (Homo sapiens)) was “inactive” throughout.

Values taken from PubChem BioAssay (Tox21).
